Laboratory results from PubChem BioAssay AID743314 (Broad Institute, 2014).
Entries with a potency or affinity are not part of this list. Results filed as inconclusive are left out.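 The calls were made as follows: active = fitted half-maximal concentration no higher than twice the top tested dose, in every repeat run; inconclusive = repeat runs disagree, poor fit, or flat partial inhibition; inactive = the rest.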

Molecular target: Endoplasmic reticulum aminopeptidase 1 (Homo sapiens) (UniProt Q9NZ08)
Assay: inhibition of human ERAP1 enzyme activity – biochemical, cherry-pick, set 2, plate reader, dose response (AID 743314);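 also: 0% = neutral control wells and -100% = L-leucinethiol positive control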
Details: Recombinant ERAP1, Leu-AMC fluorescence, 60 min; series mostly up to 11 µM; activity change, negative = inhibition: at the top concentration

Endoplasmic reticulum aminopeptidase 1 (Homo sapiens), sequence (Q9NZ08 whole entry, looked up): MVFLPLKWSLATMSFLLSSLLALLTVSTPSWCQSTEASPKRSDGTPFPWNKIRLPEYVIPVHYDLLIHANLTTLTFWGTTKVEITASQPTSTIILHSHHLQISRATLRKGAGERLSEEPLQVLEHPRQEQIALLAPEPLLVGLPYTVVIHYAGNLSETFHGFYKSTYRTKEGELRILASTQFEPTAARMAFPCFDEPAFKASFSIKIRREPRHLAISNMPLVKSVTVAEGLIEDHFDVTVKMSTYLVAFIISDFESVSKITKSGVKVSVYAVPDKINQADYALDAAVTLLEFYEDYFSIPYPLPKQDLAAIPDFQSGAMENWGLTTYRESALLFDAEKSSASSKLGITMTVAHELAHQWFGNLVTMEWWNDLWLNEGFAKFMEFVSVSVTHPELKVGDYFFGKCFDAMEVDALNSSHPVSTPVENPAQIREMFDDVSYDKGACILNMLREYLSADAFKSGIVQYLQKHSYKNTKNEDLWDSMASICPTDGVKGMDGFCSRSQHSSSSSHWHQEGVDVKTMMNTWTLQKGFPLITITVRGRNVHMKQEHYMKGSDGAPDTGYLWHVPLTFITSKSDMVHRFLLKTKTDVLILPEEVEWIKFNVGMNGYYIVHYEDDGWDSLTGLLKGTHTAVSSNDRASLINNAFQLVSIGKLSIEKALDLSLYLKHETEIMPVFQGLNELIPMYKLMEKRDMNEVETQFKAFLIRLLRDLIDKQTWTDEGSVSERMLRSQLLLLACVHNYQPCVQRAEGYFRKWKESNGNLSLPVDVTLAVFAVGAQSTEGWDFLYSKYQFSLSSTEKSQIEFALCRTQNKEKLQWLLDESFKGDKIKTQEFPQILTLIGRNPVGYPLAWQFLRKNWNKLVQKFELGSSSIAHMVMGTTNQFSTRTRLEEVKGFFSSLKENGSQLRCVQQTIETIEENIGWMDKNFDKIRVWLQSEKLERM

Activity change, negative = inhibition, inactive:
O=C(Nc1ccc(C(F)(F)F)cc1)N1[C@@H]2CNC[C@H]1C2c1ccc(-c2ccncc2)cc1 (stereo partly drawn) 42.7%
CC(=O)Oc1cc2oc(=O)cc(C)c2cc1Cl 264%
CCOc1ccccc1-n1nnnc1SCC(=O)NC(=O)Cc1ccccc1 -3.38%
O=C(C[C@H]1CC[C@H](NC(=O)C2CCOCC2)[C@H](CO)O1)NCc1ccncc1 27.6%
Cc1noc(C)c1S(=O)(=O)Nc1ccc2c(c1)C(=O)N([C@H](C)CO)C[C@@H](C)[C@@H](CN(C)CC1CCCCC1)OCCCC[C@@H](C)O2 51.1%
CN1CCN(S(=O)(=O)c2ccc(C3CCCCC3)cc2)CC1 -7.06%
CCCN1[C@@H]2c3ccc(-c4cccnc4)c(=O)n3C[C@H]1[C@H](CO)[C@H]2C(=O)NCCc1cn(C)cn1 38.1%
COc1ccc(C(=O)NCc2nnc(SCC(=O)NC3CCCCC3)n2C)cc1 -3.46%
COc1ccc(NC(=O)Nc2ccc3c(c2)C(=O)N([C@@H](C)CO)C[C@H](C)[C@H](CN(C)Cc2ccc(C(=O)O)cc2)OCCCC[C@H](C)O3)cc1 48.4%
CCOCc1c(C(=O)Nc2ccc(OC)nc2)oc2ccccc12 1.18%
C[C@@H]1CN([C@@H](C)CO)C(=O)c2cccc(NC(=O)c3cnccn3)c2O[C@H]1CN(C)Cc1ccc(Cl)c(Cl)c1 17.8%
C[C@H]1CN([C@@H](C)CO)C(=O)CCCn2cc(nn2)CO[C@@H]1CN(C)Cc1ccccc1 23.4% [at 5.6 µM]
CCOc1ccccc1N1CCN(C(=O)C2=CC=CN3CCS(=O)(=O)N=C23)CC1 -12.7%
C/C=C/c1ccc([C@H]2[C@@H](CO)N(CC3CCOCC3)C23CN(S(=O)(=O)CC)C3)cc1 31.9%
Cc1cccc2sc(N(CCCN(C)C)C(=O)c3ccc4ncsc4c3)nc12 -4.43%
CCOc1ccccc1OCCCC(=O)Nc1ccc(S(=O)(=O)Nc2cc(C)nc(C)n2)cc1 9.91%
CN(C)C(=O)[C@@H]1[C@@H](CO)[C@@H]2Cn3c(ccc(/C=C/c4ccccc4)c3=O)[C@@H]2N1C(=O)c1cnccn1 10.7%
O=C(C[C@H]1CC[C@@H](NC(=O)Cc2ccccn2)[C@@H](CO)O1)NCCCN1CCOCC1 32.1%
O=C(COC(=O)c1ccc(CO)cc1)Nc1ccc2ccccc2c1 1.79%
Cc1ccc(Cl)cc1NC(=O)CCC(=O)O 17%
C[C@H](CO)N1C[C@H](C)[C@H](CN(C)C(=O)Nc2ccc(F)cc2)Oc2ccc(NC(=O)CCN3CCOCC3)cc2C1=O 5.52% [at 10 µM]
C[C@@H]1CN([C@H](C)CO)C(=O)Cc2cc(NC(=O)Nc3cccc4ccccc34)ccc2O[C@H]1CN(C)Cc1ccc(C(=O)O)cc1 18.3%
COc1ccc(NC(=O)Nc2cccc3c2O[C@H](CN(C)Cc2ccc(C(=O)O)cc2)[C@H](C)CN([C@@H](C)CO)C3=O)cc1 79.3%
CCc1ccc(NS(=O)(=O)c2ccc(C)c(C(=O)N3CCOCC3)c2)cc1 -17.5%
C[C@@H]1CN([C@@H](C)CO)C(=O)c2cc(NS(=O)(=O)c3ccc(Cl)cc3)ccc2O[C@@H](C)CCCCO[C@H]1CN(C)C 37.5% [at 5.6 µM]
CC(=O)N1CC[C@@H]2[C@H]1c1cc(-c3ccc(C#N)cc3)ccc1N(C)[C@H]2CO -3.73%
Cc1cc(C)n2nc(C(=O)Nc3ccc(N4CCOCC4)cc3)nc2n1 -17.4%
Cc1ccc(NC(=O)C(C)OC(=O)C2CC3CCCC(C2)C3=O)cc1S(=O)(=O)N1CCOCC1 (stereo not drawn) 3.8%
Cn1c(CCC(=O)Nc2cc(S(C)(=O)=O)ccc2Cl)nc2cc(S(=O)(=O)N3CCOCC3)ccc21 -16.7%
CC(C)NC(=O)C1C(c2ccc(C(F)(F)F)cc2)=Nc2ccccc2N1C(=O)c1ccco1 (stereo not drawn) 4.24%
CCOc1ccc(OCCCC(=O)N2CCN(S(=O)(=O)c3ccc(Cl)cc3)CC2)cc1 7.04%
C[C@H]1CN([C@@H](C)CO)C(=O)c2cc(NC(=O)CCN3CCOCC3)ccc2O[C@@H]1CN(C)S(=O)(=O)c1ccccc1 22.3%
Cc1ccc(S(=O)(=O)N(C)C[C@@H]2Oc3ccc(NC(=O)c4ccncc4)cc3C(=O)N([C@H](C)CO)C[C@H]2C)cc1 22.3% [at 10 µM]
C[C@H](CO)N1C[C@H](C)[C@@H](CN(C)C)OCCCC[C@H](C)Oc2ccc(NS(=O)(=O)c3ccc(Cl)cc3)cc2C1=O 10.9%
N#Cc1c(NC(=O)c2cccc(S(=O)(=O)Nc3ccc(C(=O)O)cc3)c2)sc2c1CCCC2 -7.29%
CC(C)NC(=O)N[C@@H]1CC[C@@H](CCNS(=O)(=O)c2ccc(Cl)cc2)O[C@@H]1CO 7.37%
Cc1noc(C)c1NC(=O)N(C)C[C@H]1Oc2c(NC(=O)Nc3ccc(F)cc3)cccc2C(=O)N([C@H](C)CO)C[C@H]1C 9.59%
CCN(CC)CCCN=C1N[C@@H](c2cccc(C(F)(F)F)c2)C(C(=O)OC)=C(C)N1CC -14.6%
